# Bioassay records deposited in PubChem by several laboratories.
# Rows were chosen to be rich in hits. Some 1.5% of all compounds tested hit in one or more screens of this group.
# RTF Ca sens act: cardiac RTF calcium sensitization; P19429+P45379; IANBD-labeled TnC RTF fluorescence at EC20 calcium; 0% EC20 calcium, 100% full calcium; activation, % at 7.2 µM; 0.24% of 340,000 active; AID 493008;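 active = activation above the mean over all tested compounds plus 3 SD, cut at about 30% in these data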;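 also: rise in fluorescence read as greater calcium sensitivity of cardiac thin filaments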
# IDE cell activ: IDE (human) activation, cell-based; HEK cells, FAbeta-B cleavage, fluorescence polarization; 0% vehicle, 100% cell-free pure enzyme wells; activation, % at 5.96 µM; 0.073% of 340,000 active;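 active = activation above the mean of all tested compounds plus 3 SD, set per screening campaign, cut at about 17% in these data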
# IDE inh: inhibitors of human insulin-degrading enzyme in cells; P14735; HEK cells, FAbetaB cleavage, fluorescence polarization; inhibition, % at 5.59 µM; 0.41% of 320,000 active; AID 434962;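 active = percent inhibition above the average of all tested compounds plus 3 SD, set per screening campaign, cut at about 16% in these data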;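 also: IDE supplied by intact live HEK cells; FP after avidin binding of uncleaved biotin substrate so inhibition keeps polarization high; 0% = DMSO wells and 100% = 60 µM reference IDE inhibitor Ii1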
# TPT1 inhibitor: blocks Candida albicans tRNA 2'-phosphotransferase; AID 1962; recombinant caTPT1, FP RNA substrate dephosphorylation; inhibition, % at 5 µM; 0.81% of 300,000 active;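 active = inhibition above the mean of all tested compounds plus 3 SD, set per screening campaign, cut at about 24% in these data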;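 also: plate controls were DMSO alone for no effect and ferristatin control at 100 nM for full effect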
# Cardiac RTF inh: cardiac RTF calcium desensitization; inhibition, % at 7.15 µM; 0.12% of 340,000 active; IANBD-labeled cardiac RTF, Ca2+ fluorescence; AID 493244;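 active = inhibition above the mean inhibition of all tested compounds plus 3 SD, cut at about 17% in these data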;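 also: assay run at fixed EC70 calcium of 1.6 mM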
# CRFBP-R2 agonist: agonists of human CRF-binding protein/CRF-R2 receptor complex | 0.46% of 350,000 active | activation, % at 13.2 µM | AID 588473 | HEK293 CRF-R2/CRF-BP, calcium dye fluorescence (FLIPR); percent of saturating CRF peptide response;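 active = activation of at least 50%, plus an integration ratio under a set limit after plate pattern correction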;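 also: plate controls were neutral control wells without compound for no effect and CRF at EC100 for full effect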
# TPT1 inh confirm: confirmation of Candida albicans TPT1 inhibitors | inhibition, % at 5 µM | recombinant caTPT1, fluorescence polarization, RNase T1 coupled | 74% of 2,400 active | shares compounds with TPT1 inhibitor | AID 2149;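 active = inhibition above the primary screen limit, the mean inhibition of all tested compounds plus 3 SD, cut at about 25% in these data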
# RNase T1 inh: counter-screen for TPT1 inhibitors: inhibitors of Aspergillus oryzae RNase T1; shares compounds with TPT1 inhibitor; RNase T1 cleavage, fluorescence polarization, 1536-well; inhibition, % at 5 µM; 83% of 2,400 active; AID 2153;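 active = inhibition above the solvent-only control well mean plus 3 SD, limit set per screening run, cut at about 23% in these data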;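 also: plate controls were DMSO wells with enzyme for no effect and wells without RNase T1 for full effect; inhibitors block cleavage so intact labeled substrate keeps polarization high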
# Target sequence (P00651 whole entry, looked up): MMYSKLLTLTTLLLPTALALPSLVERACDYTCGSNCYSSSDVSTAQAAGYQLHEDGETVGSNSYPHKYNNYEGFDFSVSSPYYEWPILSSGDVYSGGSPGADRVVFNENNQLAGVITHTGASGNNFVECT
# Numbers without * were called inactive; / = not tested or not shown.
SMILES,RTF Ca sens act,IDE cell activ,IDE inh,TPT1 inhibitor,Cardiac RTF inh,CRFBP-R2 agonist,TPT1 inh confirm,RNase T1 inh
O=C(COc1coc(CN2CCCc3ccccc32)cc1=O)Nc1ccc([N+](=O)[O-])cc1,15.4,1.1,1.3,32.1*,-2.3,13.6,10.3,16.9
O=C(NC(Cc1ccccc1)C(=O)NCCc1ccccn1)c1ccccc1 (stereo not given),-2.1,1.4,4.5,-3.7,4.4,1.2,/,/
CN(C)S(=O)(=O)c1cccc(NC(=S)N/N=C/c2cc(Br)ccc2O)c1,2.0,-25.3,11.9,25.1*,0.5,9.6,53.2*,59.3*
CC1(C)C2CC[C@]3(C)C(CC=C4[C@@H]5C[C@@](C)(CO)[C@@H]6C[C@@]5(CC[C@]43C)C(=O)O6)[C@@]2(C)CC[C@@H]1O (stereo not given in full),/,/,-2.6,1.0,/,-1.6,/,/
CCCNC(=O)Cn1c(=O)/c(=C\c2ccc(-c3cccc([N+](=O)[O-])c3)o2)s/c1=C\C(=O)C(C)(C)C,1.4,4.2,-2.4,50.3*,-4.4,57.2*,-88.1,-57.7
CC1(C)Cc2c(c(N3CCOCC3)nc3sc(-c4ccc(C(=O)O)o4)c(N)c23)CO1,4.7,3.9,0.4,32.8*,-15.2,2.6,35.0*,46.9*
COc1ccc(-c2nnc(Nc3nc4c(OC)cccc4s3)o2)c(OC)c1,-6.0,-18.9,12.8,-1.9,-3.0,-0.1,/,/
N#Cc1c(-c2ccco2)cc(-c2ccc(F)cc2)nc1N,3.4,-1.0,2.9,24.7*,-6.0,-0.1,29.8*,38.5*
Cc1cccc(N2CCN(C(=O)c3ccc(N4CCCC4=O)cc3)CC2C)c1 (stereo not given),-1.2,-0.3,10.8,0.6,0.6,-1.5,/,/
O=C(NC(=S)NCc1ccco1)c1ccccc1[N+](=O)[O-],-3.3,1.8,-6.6,-5.4,2.2,-0.9,/,/
CCCCC(=O)c1c(O)c2ccccc2oc1=O,0.6,4.7,8.3,-2.8,0.6,0.5,/,/
CSCCC(=O)N1CCN(CC(=O)N2CCCC2)CC1,0.3,-2.1,0.6,-3.7,-2.7,-0.4,/,/
Cc1nc2nc(C)n(CCN3CCOCC3)c(=O)c2c(-c2cccc([N+](=O)[O-])c2)c1C(=O)CCCCCCCCCCN1CCC(c2ccccc2)(c2ccccc2)CC1,-0.1,10.9,/,/,0.3,0.7,/,/
Cc1nn(C)c(Cl)c1CN1CCC(CO)(CCOc2ccccc2)CC1,-1.2,3.1,-2.1,0.3,3.2,-2.4,/,/
Cc1sc2nc(COC(=O)c3cccc(S(=O)(=O)N(C)c4ccccc4)c3)[nH]c(=O)c2c1C,22.3,-10.2,6.5,51.7*,-22.8,17.4,44.8*,55.2*
CC(=O)c1cc2c(ccc3ccccc32)oc1=O,-0.6,2.6,/,/,-0.1,0.7,/,/
Cc1onc(-c2ccccc2)c1NC(=O)N(CCC#N)Cc1ccccc1,/,/,0.4,3.3,/,-2.8,/,/
CC(=O)C1=C(C)NC(SCC(=O)c2ccc(-c3ccccc3)cc2)=C(C#N)C1c1cccnc1 (stereo not given),/,/,4.1,29.8*,/,/,39.1*,49.6*
COc1cc(/C=C2\CC/C(=C\c3cc(OC)c(OC)c(OC)c3)C2=O)cc(OC)c1OC,2.0,2.3,0.7,39.0*,-3.2,-0.1,48.3*,56.7*
CCN1c2ccc(S(=O)(=O)N3CCOCC3)cc2N(Cc2ccc(OC)cc2)C1C (stereo not given),0.5,-6.4,1.8,31.9*,1.2,-1.3,48.3*,59.4*
O=C1/C(=C\c2cccs2)Sc2ccc3ccccc3c21,6.8,-0.1,-1.0,80.5*,-34.0,0.5,84.3*,96.2*
COc1ccc(C)cc1Nc1n[n+](-c2ccccc2)c(-c2cc([N+](=O)[O-])cc(OC)c2O)s1,46.4*,-6.4,-5.4,24.2*,-80.5,21.4,119.6*,120.2*
COc1cc(/C=N/NC(=O)c2cncc(Br)c2)cc([N+](=O)[O-])c1O,1.2,3.1,6.9,44.4*,-5.6,10.7,49.5*,63.6*
COc1cc(C(=O)OCC(=O)c2c(N)n(C)c(=O)n(C)c2=O)ccc1OCCC(C)C,7.1,6.7,-1.3,-1.2,-8.0,-2.5,/,/
Cc1ccc(C2C=C(c3ccccc3)Nc3ncnn32)cc1 (stereo not given),0.3,1.1,8.8,-7.4,-15.0,15.0,/,/
SMILES,RTF Ca sens act,IDE cell activ,IDE inh,TPT1 inhibitor,Cardiac RTF inh,CRFBP-R2 agonist,TPT1 inh confirm,RNase T1 inh
CC(=O)Nc1ccc(NC(=O)C(C)OC(=O)c2c(NC(C)=O)sc(C)c2C)cc1 (stereo not given),-3.4,5.7,1.4,/,-3.8,-2.0,/,/
Cc1ccc(NC(=O)CSCC(=O)Nc2cccc(S(=O)(=O)N3CCCCCC3)c2)cc1,0.3,0.0,-2.3,/,-1.6,-0.6,/,/
N#Cc1ccc(NC(=O)C2=COCCO2)cc1,-2.6,3.9,2.3,/,-1.6,0.4,/,/
C=CCOC(=O)C1=C(C)NC(SCC(=O)NC(=O)OCC)=C(C#N)C1c1cccnc1 (stereo not given),-0.9,-2.2,3.0,24.7*,-7.9,-2.4,23.0,31.2*
CCN(CC)CCCNc1nc(CN2CCOCC2)nc2sc3c(c12)CCC3,5.3,1.4,4.5,34.9*,6.5,-1.4,7.5,9.4
Cc1ccc(N/C=C/C(=O)c2sc(-c3ccccc3)nc2C)cc1,16.9,-2.0,0.5,38.8*,-21.6,8.2,37.8*,46.8*
Cc1csc2c(N3CCN(C(=O)Nc4ccccc4)CC3)ncnc12,5.1,-14.1,12.0,-1.8,-7.2,-0.5,/,/
CCN(CC)c1ccc(C=C(c2nnnn2-c2ccc(C)cc2)c2nnnn2-c2ccc(C)cc2)cc1,8.0,-0.7,2.1,76.6*,-8.2,22.7,72.7*,84.5*
CC(C)Cn1c(N)c(C(=O)CSc2nnc(C3CC3)n2C2CC2)c(=O)n(C)c1=O,-11.8,2.6,/,/,-3.8,0.2,/,/
Nc1nc(N)c2ncc(C(=O)CCc3ccccc3)nc2n1,0.8,-2.1,9.8,41.0*,-3.7,5.7,43.6*,56.2*
Cc1ccc(CSCC2Nc3ccc(C(=O)N4CCN(c5cccc(C)c5)C(C)C4)cc3NC2=O)cc1 (stereo not given),/,/,7.6,109.7*,/,/,21.4,33.0*
Cc1ccc(CN=Cc2[nH]c3ccc(Br)c(Cl)c3c2O)cc1,8.9,-7.0,9.7,70.2*,-37.0,4.4,130.4*,128.7*
O=C(C[n+]1cccc2ccccc21)c1ccccc1,16.9,-4.3,3.0,10.6,-4.1,14.9,/,/
CC1(C)CC(=O)C(Sc2ccccc2C(=O)O)=C(O)C1,-4.1,5.3,-6.8,3.3,2.5,1.1,/,/
